According to PubChem BioAssay (NCI):
This is part of a sample that, as a whole, favours compounds with a hit. Of some 83,000 tested, about 20% had one in any assay.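 How to read the values: 0–100, growth inhibition (40 = 60% inhibited); 0, no net growth; -100 to 0, cell death (-40 = 40% of starting cells died; -100 = all dead).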 Calls of active or inactive are those of the source. How the source made its calls: active means growth percent below 10; inactive means the rest.

system: MDA-MB-468 breast; assay: NCI-60 one-dose screen, 48 h (100 = growth as untreated, 0 = no growth, -100 = all killed); details: 10 µM unless noted

| Compound | growth |
| --- | --- |
| Nc1c(C(=O)Nc2ccccc2)sc2nc3c(cc12)CCCCCC3 | -25% (active) |
| CC(C)NS(=O)(=O)c1cccc(-c2ccc3c4c(n(CCCN(C)C)c(=O)c3c2)-c2ccccc2C4=O)c1 | 99.3% (inactive) |
| Cc1cc(Cl)nc(N(CCCNc2ccnc3cc(Cl)ccc23)Cc2ccccn2)n1 | 0.122% (active) |
| COc1ccc(-c2[nH]nc(N)c2-c2cc(OC)c3c(c2)OCO3)cc1 | 33.5% (inactive) |
| N#Cc1ncc(-c2ccc(C(F)(F)F)cc2)c(NC2CCCCCC2)n1 | -8.28% (active) |
| CC(=O)c1cc(C(=O)c2ccc3c(c2)Sc2ccccc2N3)c2cc(C)ccn12 | -3.41% (active) |
| COc1ccc(/C=N/Nc2cc(=O)[nH]c3ccc(Cl)cc23)cc1 | 78% (inactive) |
| C[C@]12CC[C@H]3[C@@H](CC=C4C[C@@H](O)CC[C@@]43C)[C@@H]1CC[C@@H]2C(=O)C/C=N/O | 90.2% (inactive) |
| CCN(CC)c1ccc2c(c1)Oc1nc(N)c(C#N)c(N)c1C2Sc1ccc(C)cc1 (centres undefined) | -88.4% (active) |
| Cc1ccc(NC(=O)CSc2nc3ccccc3c(=O)n2CCc2ccccc2)c(C(=O)O)c1 | 110% (inactive) |
| O=S(=O)(NCCCNc1nccc(-c2c(-c3cccc(F)c3)nc3sccn23)n1)c1cccc2ccccc12 | 59.3% (inactive) |
| COc1ccc(C(O)c2ccccc2)cc1 (centres undefined) | 3.29% (active) |
| COc1ccc2c(c1)c(/C(O)=C1\COC(=O)C1=O)cn2Cc1ccc(F)cc1 | 100% (inactive) |
| N/C(=N\C(N)=N\c1nc2ccccc2s1)c1ccnc(Cl)c1 | 51.9% (inactive) |
